Screen size: about 48,000 compounds; about 13,000 (27%) showed an effect of 50% or more. This is one part of the list.
Each compound was assayed on Wolbachia pipientis (assay: Anti-Wolbachia Cell-Based Screen). Settings: 5 µM.
Format: functional
Design: scale not given: in the data most compounds retested in dose-response had high values
In the case of CN(C)Cc1nnc(C2CCCN(c3nccc4ccccc34)C2)n1C (stereo not given), the “Percent Effect” value is reported as 5.407%.
CCc1nc(CN2CCN(C(=O)c3cc(C)nn3C)CC2)cs1 was tested, and the “Percent Effect” value was -4.839%.
With COc1cc(C(C)=O)ccc1OCC(=O)N(CC(C)C#N)C1CC1 (stereo not given) the “Percent Effect” value was -5.755%.
CC(C)c1ccc(C(=O)N2CCOCC2CC(=O)c2ccco2)cn1 (stereo not given) was tested, and the “Percent Effect” value was 178.1%.
For O=C(c1ccncc1)N1CC[C@@H](O)[C@@H](O)[C@H](N2CCC(F)(F)CC2)C1, the “Percent Effect” value was 113.1%.
CCC[C@H]1CN(S(=O)(=O)c2cc(C)ccc2C)C[C@@H]1N was tested, and the “Percent Effect” value was -30.29%.
In the case of Cn1ccnc1CN1CCC2(CC(=O)N(c3ccsc3)C2)C1.O=C(O)C(F)(F)F (stereo not given), the “Percent Effect” value is reported as 6.522%.
In the case of Cc1ccccc1CN(Cc1ccc(S(C)(=O)=O)cc1)CC(C)C, the “Percent Effect” value is reported as 34.24%.
COc1ccc(-c2cnc3c(c2)CN(C2CC2)C(=O)CCN3)cc1 was tested, and the “Percent Effect” value was 106.7%.
In the case of CC(=O)N1CCCn2nc(CNc3cc(C)ncn3)cc2C1, the “Percent Effect” value is reported as 18.58%.
In the case of O=C1CCOCCN1Cc1ccc(Cl)c(Cl)c1, the “Percent Effect” value is reported as 9.877%.
For COc1ccccc1C1(NCc2c(C)nc3c(C)cccn23)CCCC1.Cl, the “Percent Effect” value was 58.58%.
With CCNC(=O)CCc1c(C)nc2cc(O)nn2c1C the “Percent Effect” value was 5.527%.
In the case of Cc1nc2cc(=O)[nH]n2c(C)c1CNC(=O)C(C)(C)c1ccccc1, the “Percent Effect” value is reported as -10.11%.
With O=C1NCc2ccccc2CC12CCCN(CCCc1ccccc1)C2 (stereo not given) the “Percent Effect” value was 107.4%.
With Cn1ncc2c1C(COCC1CC1)CN(Cc1cccnc1)C2 (stereo not given) the “Percent Effect” value was -4.691%.
COc1ccccc1NCC(=O)NCc1cc[nH]n1 was tested, and the “Percent Effect” value was 15.35%.
Cn1cc(N2C(=O)CC[C@@H]3[C@H]2CCN3CCc2ccccc2)cn1.O=C(O)C(F)(F)F.O=C(O)C(F)(F)F was tested, and the “Percent Effect” value was 83.57%.
With O=C(NCCNc1cc(N2CCCC2)cnn1)Nc1ccccc1F the “Percent Effect” value was 106.6%.
With Cc1[nH]nc(CCC(=O)N2CCc3c(nc[nH]c3=O)C2)c1C the “Percent Effect” value was 104.7%.
With COc1ccc(C(=O)NCCN2CCC(c3cccs3)CC2)cc1OC the “Percent Effect” value was 108.4%.
O=C(O)c1nnn(Cc2ccc(F)cc2)c1-c1cccnc1 was tested, and the “Percent Effect” value was 3.102%.
In the case of Cn1nc(Cn2cccn2)c2c1CN(Cc1ccsc1)C2.O=C(O)C(F)(F)F, the “Percent Effect” value is reported as -9.596%.
With CNc1cc(N2CCCC2CNCc2cnc(C)cn2)ncn1 (stereo not given) the “Percent Effect” value was -4.576%.
For Cc1nn2c(-c3cnn(C)c3)nnc2s1, the “Percent Effect” value was 91.48%.
With CCn1nc2c(cc1=O)CN(CC(=O)N(C)c1nccs1)CC2 the “Percent Effect” value was -28.1%.
With CCc1ccc(C(=O)O)cc1S(=O)(=O)Nc1ccc(=O)n(C)c1 the “Percent Effect” value was -7.326%.
CCOC[C@H]1CC[C@H]2[C@H](CCN2C(=O)c2cnccn2)O1 was tested, and the “Percent Effect” value was 103.2%.
For CNC(=O)c1sc(C(NC(=O)c2ccccc2)C2CC2)nc1C (stereo not given), the “Percent Effect” value was 1.807%.
With CCOc1ncccc1Cn1cc(-c2nccn2C)nn1 the “Percent Effect” value was -13.21%.
